Results as given in publication PMC11062922 (Nature Chemical Biology, 2023).
Like-named read-outs stand apart in the source and are kept apart here.

System: PRKD3
Conditions: read-out: apparent Kd, n = 1

Lestaurtinib
potency estimated from few doses (compound concentrations:100 nM and 1000 nM (sheet 'Lestaurtinib' of Supplementary Table 1),run:Lestaurtinib_02438_R1,Plate:MR008): 84.2 nM | potency estimated from few doses (compound concentrations:100 nM and 1000 nM (sheet 'Lestaurtinib' of Supplementary Table 1),run:Lestaurtinib_02438_R2,Plate:MR008): 51.6 nM | potency estimated from few doses (compound concentrations:100 nM and 1000 nM (sheet 'Lestaurtinib' of Supplementary Table 1),run:Lestaurtinib_02438_R3,Plate:MR008): 82.5 nM | potency estimated from few doses (compound concentrations:100 nM and 1000 nM (sheet 'Lestaurtinib' of Supplementary Table 1),run:Lestaurtinib_02443_R1,Plate:MR009): 91.7 nM | potency estimated from few doses (compound concentrations:100 nM and 1000 nM (sheet 'Lestaurtinib' of Supplementary Table 1),run:Lestaurtinib_02473_R1,Plate:MR010): 77.7 nM | potency estimated from few doses (compound concentrations:100 nM and 1000 nM (sheet 'Lestaurtinib' of Supplementary Table 1),run:Lestaurtinib_02473_R3,Plate:MR010): 79.7 nM | potency estimated from few doses (compound concentrations:100 nM and 1000 nM (sheet 'Lestaurtinib' of Supplementary Table 1),run:Lestaurtinib_02482_R1,Plate:MR011): 95.2 nM | potency estimated from few doses (compound concentrations:100 nM and 1000 nM (sheet 'Lestaurtinib' of Supplementary Table 1),run:Lestaurtinib_02482_R3,Plate:MR011): 132 nM | potency estimated from few doses (compound concentrations:100 nM and 1000 nM (sheet 'Lestaurtinib' of Supplementary Table 1),run:Lestaurtinib_02487_R1,Plate:MR012): 90.9 nM | potency estimated from few doses (compound concentrations:100 nM and 1000 nM (sheet 'Lestaurtinib' of Supplementary Table 1),run:Lestaurtinib_02487_R2,Plate:MR012): 84.9 nM | potency estimated from few doses (compound concentrations:100 nM and 1000 nM (sheet 'Lestaurtinib' of Supplementary Table 1),run:Lestaurtinib_02487_R3,Plate:MR012): 94.1 nM | potency estimated from few doses (compound concentrations:100 nM and 1000 nM (sheet 'Lestaurtinib' of Supplementary Table 1),run:Lestaurtinib_02496_R2,Plate:MR013): 79 nM | potency estimated from few doses (compound concentrations:100 nM and 1000 nM (sheet 'Lestaurtinib' of Supplementary Table 1),run:Lestaurtinib_02496_R3,Plate:MR013): 79.4 nM | potency estimated from few doses (compound concentrations:100 nM and 1000 nM (sheet 'Lestaurtinib' of Supplementary Table 1),run:Lestaurtinib_02566_R2,Plate:MR014): 57.7 nM | potency estimated from few doses (compound concentrations:100 nM and 1000 nM (sheet 'Lestaurtinib' of Supplementary Table 1),run:Lestaurtinib_02566_R3,Plate:MR014): 52.9 nM | potency estimated from few doses (compound concentrations:100 nM and 1000 nM (sheet 'Lestaurtinib' of Supplementary Table 1),run:Lestaurtinib_02572_R1,Plate:MR015): 45.9 nM | potency estimated from few doses (compound concentrations:100 nM and 1000 nM (sheet 'Lestaurtinib' of Supplementary Table 1),run:Lestaurtinib_02577_R1,Plate:MR016): 100 nM | potency estimated from few doses (compound concentrations:100 nM and 1000 nM (sheet 'Lestaurtinib' of Supplementary Table 1),run:Lestaurtinib_02577_R2,Plate:MR016): 87.6 nM | potency estimated from few doses (compound concentrations:100 nM and 1000 nM (sheet 'Lestaurtinib' of Supplementary Table 1),run:Lestaurtinib_02577_R3,Plate:MR016): 59.2 nM | potency estimated from few doses (compound concentrations:100 nM and 1000 nM (sheet 'Lestaurtinib' of Supplementary Table 1),run:Lestaurtinib_02584_R1,Plate:MR017): 95.1 nM | potency estimated from few doses (compound concentrations:100 nM and 1000 nM (sheet 'Lestaurtinib' of Supplementary Table 1),run:Lestaurtinib_02584_R2,Plate:MR017): 100 nM | potency estimated from few doses (compound concentrations:100 nM and 1000 nM (sheet 'Lestaurtinib' of Supplementary Table 1),run:Lestaurtinib_02584_R3,Plate:MR017): 113 nM | potency estimated from few doses (compound concentrations:100 nM and 1000 nM (sheet 'Lestaurtinib' of Supplementary Table 1),run:Lestaurtinib_02601_R2,Plate:MR018): 71.2 nM | potency estimated from few doses (compound concentrations:100 nM and 1000 nM (sheet 'Lestaurtinib' of Supplementary Table 1),run:Lestaurtinib_02601_R3,Plate:MR018): 77.1 nM | potency estimated from few doses (compound concentrations:100 nM and 1000 nM (sheet 'Lestaurtinib' of Supplementary Table 1),run:Lestaurtinib_02606_R1,Plate:MR019): 69.4 nM | potency estimated from few doses (compound concentrations:100 nM and 1000 nM (sheet 'Lestaurtinib' of Supplementary Table 1),run:Lestaurtinib_02606_R2,Plate:MR019): 130 nM | potency estimated from few doses (compound concentrations:100 nM and 1000 nM (sheet 'Lestaurtinib' of Supplementary Table 1),run:Lestaurtinib_02606_R3,Plate:MR019): 130 nM | potency estimated from few doses (compound concentrations:100 nM and 1000 nM (sheet 'Lestaurtinib' of Supplementary Table 1),run:Lestaurtinib_02624_R1,Plate:MR020): 67.4 nM | potency estimated from few doses (compound concentrations:100 nM and 1000 nM (sheet 'Lestaurtinib' of Supplementary Table 1),run:Lestaurtinib_02624_R2,Plate:MR020): 90.4 nM | potency estimated from few doses (compound concentrations:100 nM and 1000 nM (sheet 'Lestaurtinib' of Supplementary Table 1),run:Lestaurtinib_02624_R3,Plate:MR020): 79.8 nM | potency estimated from few doses (compound concentrations:100 nM and 1000 nM (sheet 'Lestaurtinib' of Supplementary Table 1),run:Lestaurtinib_02724_R1,Plate:MR021): 56.1 nM | potency estimated from few doses (compound concentrations:100 nM and 1000 nM (sheet 'Lestaurtinib' of Supplementary Table 1),run:Lestaurtinib_02724_R2,Plate:MR021): 71.1 nM | potency estimated from few doses (compound concentrations:100 nM and 1000 nM (sheet 'Lestaurtinib' of Supplementary Table 1),run:Lestaurtinib_02724_R3,Plate:MR021): 59.7 nM | potency estimated from few doses (compound concentrations:100 nM and 1000 nM (sheet 'Lestaurtinib' of Supplementary Table 1),run:Lestaurtinib_02741_R1,Plate:MR023): 88.2 nM | potency estimated from few doses (compound concentrations:100 nM and 1000 nM (sheet 'Lestaurtinib' of Supplementary Table 1),run:Lestaurtinib_02741_R2,Plate:MR023): 56.3 nM | potency estimated from few doses (compound concentrations:100 nM and 1000 nM (sheet 'Lestaurtinib' of Supplementary Table 1),run:Lestaurtinib_02741_R3,Plate:MR023): 88.4 nM | potency estimated from few doses (compound concentrations:100 nM and 1000 nM (sheet 'Lestaurtinib' of Supplementary Table 1),run:Lestaurtinib_02748_R1,Plate:MR024): 86 nM | potency estimated from few doses (compound concentrations:100 nM and 1000 nM (sheet 'Lestaurtinib' of Supplementary Table 1),run:Lestaurtinib_02748_R3,Plate:MR024): 98 nM | potency estimated from few doses (compound concentrations:100 nM and 1000 nM (sheet 'Lestaurtinib' of Supplementary Table 1),run:Lestaurtinib_02752_R1,Plate:MR025): 92.9 nM | potency estimated from few doses (compound concentrations:100 nM and 1000 nM (sheet 'Lestaurtinib' of Supplementary Table 1),run:Lestaurtinib_02752_R3,Plate:MR025): 99.3 nM | potency estimated from few doses (compound concentrations:100 nM and 1000 nM (sheet 'Lestaurtinib' of Supplementary Table 1),run:Lestaurtinib_02765_R3,Plate:MR026): 82.4 nM | potency estimated from few doses (compound concentrations:100 nM and 1000 nM (sheet 'Lestaurtinib' of Supplementary Table 1),run:Lestaurtinib_02766_R1,Plate:MR027): 99.2 nM
